Measurements reported in publication PMC7826789 (International Journal of Molecular Sciences, 2021).

Columns and labels:
Details in all cases: Compound Concentration (nM):1000
PRKG1 = test system: PRKG1
PRKG2 = test system: PRKG2
PRKR = test system: T1, PRKR
T1 construct: gene EIF2AK2

PRKX = test system: PRKX
PRP4 = test system: T2, PRP4
T2 construct: gene PRPF4B

PYK2 = test system: T3, PYK2
T3 construct: gene PTK2B

QSK = test system: T4, QSK
T4 construct: gene KIAA0999

RAF1 = test system: RAF1
RET(M918T) = test system: RET(M918T)
RET(V804L) = test system: RET(V804L)
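Further: KINOMEscan scanMAX binding as percent activity remaining versus control; lower means stronger binding.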

SMILES | Percent Control (PRKG1) [%] | Percent Control (PRKG2) [%] | Percent Control (PRKR) [%] | Percent Control (PRKX) [%] | Percent Control (PRP4) [%] | Percent Control (PYK2) [%] | Percent Control (QSK) [%] | Percent Control (RAF1) [%] | Percent Control (RET(M918T)) [%] | Percent Control (RET(V804L)) [%]
CC1=C(C(=O)Nc2ccc3[nH]ncc3c2)C(c2ccc3ccccc3c2)CC(=O)N1 (stereo not shown) [GSK270822A] | 48 | 29 | 89 | 22 | 62 | 77 | 91 | 87 | 34 | 46
O=C1Nc2ccc(C(=O)c3ccco3)cc2C1=Cc1cc(Cl)c(O)c(Cl)c1 [GW406108X] | 100 | 100 | 62 | 100 | 71 | 100 | 100 | 13 | 56 | 29
CC1=C(C(=O)Nc2ccc3[nH]ncc3c2)C(c2ccc(Cl)c(Cl)c2)CC(=O)N1 (stereo not shown) [GSK299115A] | 45 | 67 | 79 | 25 | 74 | 79 | 92 | 100 | 74 | 75
COc1cc2ncnc(Nc3ccc4c(cnn4Cc4ccccc4)c3)c2cc1OC.Cl [GW282449A] | 93 | 100 | 89 | 100 | 100 | 100 | 100 | 100 | 90 | 100
COc1cc(C=NNc2ncnc3c2cnn3-c2ccccc2)ccc1O [GW513184X] | 100 | 100 | 76 | 100 | 100 | 100 | 100 | 100 | 18 | 90
COc1ccc2c(-c3ccnc(Nc4cccc(OC(F)(F)F)c4)n3)cnn2n1 [GW810372X] | 82 | 97 | 75 | 100 | 100 | 96 | 95 | 100 | 100 | 100
NS(=O)(=O)c1ccc(N/N=C2\C(=O)Nc3ccc(Cl)cc32)cc1 [GW280670X] | 85 | 100 | 86 | 100 | 100 | 100 | 100 | 100 | 100 | 100
COc1cccc(-n2ncc3c(N/N=C/c4ccncc4)ncnc32)c1 [GW784752X] | 93 | 100 | 80 | 38 | 84 | 95 | 100 | 58 | 93 | 100
CC(C)COC(=O)c1ccc2c(c1)/C(=C/Nc1ccc(S(N)(=O)=O)cc1)C(=O)N2 [GW416981X] | 100 | 54 | 65 | 100 | 96 | 100 | 95 | 100 | 83 | 43
COc1cc(C)c(N(C)C(=O)CN(C)C)cc1Nc1nc(Nc2cccc(F)c2C(N)=O)c2cc[nH]c2n1 [GSK2219385] | 92 | 82 | 100 | 95 | 100 | 81 | 100 | 100 | 100 | 100
COC(=O)Nc1nc2ccc(Oc3ccc(NC(=O)Nc4cc(C(F)(F)F)ccc4F)cc3)cc2s1.Cl [GW693917A] | 100 | 91 | 85 | 100 | 100 | 94 | 88 | 17 | 0.8 | 1
COc1ccc(COc2ccc(Cc3cnc(N)nc3N)cc2OC)cc1 [GW632580X] | 100 | 86 | 100 | 100 | 88 | 84 | 100 | 100 | 93 | 88
O=C(Nc1n[nH]c2nc(-c3ccc(O)cc3)c(Br)cc12)C1CC1 [SB-725317] | 100 | 97 | 59 | 100 | 100 | 100 | 100 | 46 | 100 | 100
COc1cccc(-c2c[nH]c3c(N/N=C/c4ccncc4)ncnc23)c1 [GW814408X] | 100 | 97 | 94 | 100 | 100 | 100 | 28 | 74 | 79 | 95
CCS(=O)(=O)c1ccc(OC)c(Nc2ncc(-c3cccc(OC)c3)o2)c1 [GW580509X] | 100 | 100 | 85 | 100 | 82 | 100 | 100 | 100 | 50 | 78
Nc1ncnc2occ(-c3ccc(NC(=O)Nc4cc(C(F)(F)F)ccc4F)cc3)c12 [GW770249X] | 71 | 100 | 72 | 100 | 100 | 90 | 100 | 38 | 0.8 | 0.6
Cc1cc(O)cc(C)c1/C=C/c1cncc(C(N)=O)c1 [GW435821X] | 100 | 100 | 94 | 100 | 100 | 100 | 86 | 58 | 100 | 100
C/C(Nc1ccc(S(N)(=O)=O)cc1)=C1/C(=O)Nc2ccccc21 [GW335962X] | 90 | 94 | 63 | 87 | 100 | 99 | 97 | 83 | 92 | 98
COc1ccccc1-c1cc(/C=C2\C(=O)Nc3ncc(Br)cc32)cc(Br)c1O [GW442130X] | 100 | 100 | 90 | 100 | 96 | 100 | 100 | 100 | 100 | 91
Cl.O=C(O[C@H]1CN[C@H](C#Cc2cc3ncnc(Nc4ccc5c(cnn5Cc5ccccc5)c4)c3s2)C1)N1CCOCC1 [GSK200398A] | 95 | 100 | 65 | 77 | 100 | 99 | 100 | 88 | 100 | 100

SMILES | Percent Control (PRKG1) [%] | Percent Control (PRKG2) [%] | Percent Control (PRKR) [%] | Percent Control (PRKX) [%] | Percent Control (PRP4) [%] | Percent Control (PYK2) [%] | Percent Control (QSK) [%] | Percent Control (RAF1) [%] | Percent Control (RET(M918T)) [%] | Percent Control (RET(V804L)) [%]
NS(=O)(=O)c1ccc(N/N=C2\C(=O)Nc3ccc(C(=O)NCc4ccncc4)cc32)cc1 [GW300657X] | 100 | 94 | 65 | 94 | 81 | 58 | 100 | 100 | 80 | 74
CCS(=O)(=O)c1ccc(OC)c(Nc2ncc(-c3cccc(F)c3)o2)c1 [GW621970X] | 100 | 100 | 76 | 100 | 100 | 100 | 99 | 100 | 52 | 84
Cl.c1ccc(Cc2nc3ccc(Nc4ncnc5ccccc45)cc3[nH]2)cc1 [GR269666A] | 100 | 100 | 84 | 100 | 100 | 100 | 100 | 100 | 100 | 100
CN(C)CCNC(=O)Nc1ccc(N(C)c2ccnc(Nc3ccc(CS(C)(=O)=O)cc3)n2)cc1.Cl [GW830900A] | 100 | 95 | 100 | 90 | 100 | 57 | 87 | 100 | 79 | 88
Cl.O=C(Nc1ccc(Oc2ccc3[nH]c(NC(=O)c4ccccc4)nc3c2)cc1)Nc1cc(C(F)(F)F)ccc1F [GW709042A] | 91 | 88 | 85 | 100 | 100 | 100 | 100 | 27 | 2.5 | 3.6
COc1cc(N2CCN(C(C)C)CC2)ccc1Nc1nc(Nc2ccc(F)cc2C(=O)NC[C@@H](O)CO)c2cc[nH]c2n1 [GSK1392956A] | 100 | 100 | 80 | 80 | 100 | 2.4 | 100 | 100 | 93 | 86
CCc1ccc(Oc2nccc(-c3c(-c4ccc(F)cc4)ncn3C3CCNCC3)n2)cc1 [SB-242719] | 100 | 92 | 100 | 86 | 100 | 97 | 85 | 100 | 93 | 88
COc1ccc2[nH]c3c4[nH]c5ccc(OC)cc5c4c4c(c3c2c1)C(=O)NC4=O [GW296115X] | 74 | 0.9 | 100 | 23 | 97 | 68 | 56 | 100 | 21 | 4.2
COc1cc(/C=N/Nc2ncnc3[nH]ncc23)ccc1O [GW578748X] | 100 | 22 | 41 | 100 | 100 | 100 | 90 | 100 | 4.6 | 76
CN1CCN(C(=O)c2ccc(NC(=O)Nc3ccc(N(C)c4ccnc(Nc5ccc(CS(C)(=O)=O)cc5)n4)cc3)cc2)CC1.Cl [GW830263A] | 100 | 100 | 100 | 100 | 88 | 20 | 86 | 90 | 0.2 | 5.5
NS(=O)(=O)c1ccc(Nc2ncc(-c3ccccc3)o2)cc1 [GW572399X] | 96 | 100 | 55 | 100 | 100 | 100 | 100 | 100 | 100 | 100
COc1cc2ncn(-c3cc(O[C@H](C)c4ccccc4Cl)c(C(N)=O)s3)c2cc1OC [GSK237701A] | 100 | 92 | 82 | 97 | 61 | 62 | 97 | 73 | 51 | 56
CCn1c(-c2nonc2N)nc2c(C#CC(C)(C)O)nc(OCCNC)cc21.Cl [GSK949675] | 34 | 0.5 | 94 | 7.9 | 90 | 100 | 99 | 100 | 73 | 88
Cl.O=C(Nc1ccc(Oc2ccc3[nH]c(NC(=O)c4ccco4)nc3c2)cc1)Nc1cc(C(F)(F)F)ccc1F [GW683134A] | 96 | 88 | 68 | 100 | 100 | 93 | 100 | 9.5 | 0.7 | 0.4
Cl.O=S1CCN(Cc2ccc(-c3ccc4ncnc(Nc5ccc(OCc6ccccc6)c(F)c5)c4c3)o2)CC1 [GW576924A] | 100 | 100 | 86 | 100 | 100 | 100 | 100 | 100 | 100 | 100
NS(=O)(=O)c1ccc(N/N=C2\C(=O)Nc3ccc(-c4cnco4)cc32)cc1 [GW276655] | 68 | 57 | 54 | 100 | 100 | 79 | 100 | 100 | 59 | 60
CN(C)c1cc2c(Nc3ccc4c(cnn4Cc4ccccc4)c3)ncnc2cn1 [GW282974X] | 100 | 93 | 76 | 80 | 100 | 83 | 95 | 100 | 82 | 93
NS(=O)(=O)c1ccc(N/N=C2\C(=O)Nc3ccc(C(=O)NCCc4c[nH]cn4)cc32)cc1 [GW300660X] | 62 | 49 | 87 | 100 | 100 | 100 | 89 | 100 | 100 | 100
C[C@@H](Oc1cc(-n2cnc3ccc(OC4CCN(C)CC4)cc32)sc1C(N)=O)c1ccccc1Cl [GSK579289A] | 100 | 65 | 80 | 74 | 100 | 86 | 85 | 100 | 99 | 100
COc1ccc2cc(-c3c(-c4ccncc4)nc(-c4ccc(S(C)(=O)=O)cc4C)n3C)ccc2c1 [SB-633825] | 100 | 83 | 100 | 95 | 68 | 57 | 79 | 74 | 72 | 94
